Data taken from PubChem BioAssay AID588489 (Sanford-Burnham Center for Chemical Genomics, 2011).
The whole screen tested about 360,000 compounds, of which about 1,300 (0.36%) were called active. The full list was thinned out, with actives kept by preference. Values without a mark were called inactive. Cut-off read from the data, not from the text of the source: active = inhibition above about 35% (passing the limit was not always enough); inactive = the rest.

These compounds were tested against Polyadenylate-binding protein 1 (Homo sapiens) (UniProt P11940) (assay: PAM2 peptide displacement from PABP1 MLLE – biochemical, fluorescence polarization, FITC-PAM2, GST-MLLE, primary screen (AID 588489;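 note: plate controls were DMSO wells with GST-MLLE for no effect and wells lacking GST-MLLE protein for full effect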)). Conditions: at 20 µM, stronger effect = higher value.
Sequence of Polyadenylate-binding protein 1 (Homo sapiens) (P11940 whole entry, looked up): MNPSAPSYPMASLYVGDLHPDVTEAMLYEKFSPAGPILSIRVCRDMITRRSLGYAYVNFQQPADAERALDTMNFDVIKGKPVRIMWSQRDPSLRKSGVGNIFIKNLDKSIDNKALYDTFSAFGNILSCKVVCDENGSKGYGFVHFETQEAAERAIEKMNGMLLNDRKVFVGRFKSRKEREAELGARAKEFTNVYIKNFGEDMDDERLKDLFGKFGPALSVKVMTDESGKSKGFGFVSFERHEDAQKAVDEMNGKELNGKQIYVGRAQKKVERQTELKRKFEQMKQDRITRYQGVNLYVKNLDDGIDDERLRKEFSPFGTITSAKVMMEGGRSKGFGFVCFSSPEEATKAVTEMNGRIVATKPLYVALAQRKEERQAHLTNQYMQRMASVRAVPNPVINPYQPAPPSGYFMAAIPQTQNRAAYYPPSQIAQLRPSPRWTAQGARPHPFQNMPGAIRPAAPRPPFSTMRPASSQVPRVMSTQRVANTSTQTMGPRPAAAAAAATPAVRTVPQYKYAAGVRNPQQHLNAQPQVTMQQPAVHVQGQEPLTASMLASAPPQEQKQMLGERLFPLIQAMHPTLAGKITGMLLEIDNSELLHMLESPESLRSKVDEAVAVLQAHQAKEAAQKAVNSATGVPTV
In the case of COc1cccc(NC(=O)CN(C)C(=O)CSC(=S)N2CCCC2)c1, the inhibition is reported as 40.8% (active). With O=C1c2ccccc2C2=Nc3ccccc3SC(c3ccccc3F)C12 (configuration not stated) the inhibition was -2.44%. COc1ccc2c(c1)C(NS(=O)(=O)OCC(Cl)(Cl)Cl)CCC2 (configuration not stated) gave an inhibition of -0.88%. COc1ccc(C(C)(C)C)cc1NC(=O)CN(C)C1=NS(=O)(=O)c2ccccc21 gave an inhibition of -40.4%. CCCCCC1CCC(c2nnc(SCC(C)=O)o2)CC1 (configuration not stated) gave an inhibition of -9.06%. With O=C(c1ccc(F)cc1)n1c(=S)nc2ccccn21 the inhibition was 39% (active). With CC(C)=CCN1CCN(Cc2cc3ccccc3[nH]2)CC1CCO (configuration not stated) the inhibition was -5.44%. Cc1nn(C)c(Oc2ccc(Cl)cc2)c1C=O gave an inhibition of -2.27%. In the case of CCc1c(Nc2ccccc2C)nc(N)[nH]c1=O, the inhibition is reported as -2.64%. Cc1cc(C(F)F)n2nc(C(=O)Nc3ccc(S(=O)(=O)NC45CC6CC(CC(C6)C4)C5)cc3)nc2n1 showed an inhibition of 0.98%. With O=C(O)C1CCCN1c1nc(Cl)ccc1[N+](=O)[O-] (configuration not stated) the inhibition was 51.9% (active). Work on CN(C(=O)CN1C(=O)S/C(=C\c2ccccc2F)C1=O)C1CCS(=O)(=O)C1 (configuration not stated) yielded an inhibition of 34%. With COCCOC(=O)c1sc(=S)n(CCOC)c1N the inhibition was 49.3% (active). For CC(CC(=O)N1CCN(S(=O)(=O)c2ccccc2)CC1)n1cncn1 (configuration not stated), the inhibition was 21.2%. With COC(=O)N/N=C/c1c[n+]([O-])c2ccccc2[n+]1[O-] the inhibition was 41.1% (active). O=C(Cc1ccccc1Cl)N1CCN(c2ccccn2)CC1 was tested, and the inhibition was -6.28%. CC(Sc1ccc(S(=O)(=O)N2CCN(C)CC2)cn1)C(=O)NC1CCCC(C)C1C (configuration not stated) gave an inhibition of -9.12%. O=C(CC1CCCCC1)NCc1ccco1 gave an inhibition of 2.87%. C=CC1=C(C(=O)O)N2C(=O)[C@@H](NC(=O)/C(=N/OCC(=O)O)c3csc(N)n3)[C@H]2SC1 gave an inhibition of 30.8%. With O=C1CCCC(O)=C1N=Nc1ccc(S(=O)(=O)N2CCOCC2)cc1 the inhibition was 8.62%. Compound O=C(CSc1ccccc1)Nc1cc(Cl)ccc1Oc1ccccc1 has an inhibition of 6.51%. With CN1OC[C@@H]2CN(S(=O)(=O)c3cccc(C(F)(F)F)c3)[C@H](c3ccc(-c4cc5ccccc5o4)cc3)C[C@@H]21 the inhibition was -4.18%. Fc1ccccc1CNC(=S)Nc1ccc(Cl)cc1 was tested, and the inhibition was -18.2%. With O=C(NCc1cc(F)cc(C(F)(F)F)c1)C1CCC(=O)N(C2CCCC2)C1 (configuration not stated) the inhibition was 2.19%. NS(=O)(=O)c1ccc(NC(=S)Nc2ccc(Br)c(Cl)c2)cc1 was tested, and the inhibition was 33.2%. For COc1ccccc1/C=C1\SC(=O)N(CCC(=O)N(C)C2CCS(=O)(=O)C2)C1=O (configuration not stated), the inhibition was 15.8%. CC(C)N(c1ccccc1)c1ncnc(NCCC(=O)O)c1[N+](=O)[O-] was tested, and the inhibition was -7.92%. Work on CCCCn1c(SCC(=O)NCCc2ccc(OC)c(OC)c2)nc2c1c(=O)n(C)c(=O)n2C yielded an inhibition of 4.31%. For CCc1noc(C)c1C(=O)N1CCCC(N2CCN(c3ccc(F)cc3)CC2)C1 (configuration not stated), the inhibition was -6.88%. With CC(C)N(Cc1nnc(-c2ccccc2Br)o1)C(=O)c1cc(Cl)nc2ccccc12 the inhibition was -1.33%. Cc1ccc(C2=NN(C)c3nc4ccccc4n3C2)cc1 gave an inhibition of -3.04%. For CN(C(=O)CCN1C(=O)/C(=C/c2ccccc2F)SC1=S)C1CCS(=O)(=O)C1 (configuration not stated), the inhibition was 47.2% (active). Work on O=Cc1c(Cl)cccc1Cl yielded an inhibition of 9.74%. In the case of CCc1ccc2c(c1)C1(NN=C(c3ccccc3)S1)C(=O)N2 (configuration not stated), the inhibition is reported as 45.2% (active). Cc1cccc(-n2c(N)c(C(=O)N3CCN(C)CC3)sc2=S)c1 showed an inhibition of 3.33%. With O=C(CSC1=Nc2ccccc2C2=NC(CC(=O)NCc3ccco3)C(=O)N12)NCc1ccco1 (configuration not stated) the inhibition was 38.7% (active). Cc1cccc(NC(=O)CSc2nnc(NC(=O)CN3CCOCC3)s2)c1 was tested, and the inhibition was -8.76%.
